Measured values published in PubChem BioAssay (EPA / NIEHS).
Calls of active or inactive are those of the source. The calls were made as follows: active = hit-call score of the fitted dose curve at least 0.9, where 1 is the maximum; inactive = score below 0.9.

Assays:
Details in all cases: mRNA level, 48 h; actives raise or lower the signal
[1] = read-out: Protein phosphatase 2A (PPP2R4), PTPA (gene 5524); assay: LTEA_HepaRG_PPP2R4: Life Technologies and Expression Analysis (LTEA) Assay for Protein phosphatase 2A (PPP2R4) using HepaRG (AID 2283522)
Procedure, shortened: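 Differentiated HepaRG cells in serum-free induction medium were exposed in duplicate for 48 h to eight concentrations, top 100 uM with half-log dilutions, in 0.5% DMSO. PPP2R4 mRNA was quantified by TaqMan qRT-PCR, normalized to ACTB, GAPDH and POLR2A.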

[2] = read-out: Phosphatase and tensin (PTEN), PTEN (gene 5728); assay: LTEA_HepaRG_PTEN: Life Technologies and Expression Analysis (LTEA) Assay for Phosphatase and tensin (PTEN) using HepaRG (AID 2283523)
Procedure, shortened: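 Differentiated human HepaRG cells, plated 48 h then switched to serum-free induction medium, were exposed in duplicate for 48 h to eight half-log concentrations up to 100 uM in 0.5% DMSO. PTEN mRNA measured by TaqMan qRT-PCR, normalized to ACTB/GAPDH/POLR2A, bidirectional fit versus DMSO.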

[3] = read-out: solute carrier (SLC22A1), SLC22A1 (gene 6580); assay: LTEA_HepaRG_SLC22A1: Life Technologies and Expression Analysis (LTEA) Assay for solute carrier (SLC22A1) using HepaRG (AID 2283524)
Procedure, shortened: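 Human HepaRG cells were plated 48 h, switched to serum-free induction medium, then exposed in duplicate for 48 h to 8-point half-log series from 100 uM in 0.5% DMSO. SLC22A1 mRNA measured by qRT-PCR, normalized to ACTB/GAPDH/POLR2A, fitted bidirectionally versus DMSO.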

[4] = read-out: Pyruvate Dehydrogenase Kinase 4 (PDK4), PDK4 (gene 5166); assay: LTEA_HepaRG_PDK4: Life Technologies and Expression Analysis (LTEA) Assay for Pyruvate Dehydrogenase Kinase 4 (PDK4) using HepaRG (AID 2283525)
Procedure, shortened: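 Differentiated human HepaRG cells, pre-cultured 48 h, were exposed in duplicate for 48 h in serum-free induction medium to eight half-log concentrations up to 100 uM in 0.5% DMSO. PDK4 mRNA was quantified by qRT-PCR, normalized to ACTB, GAPDH and POLR2A, bidirectional fitting versus DMSO.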

[5] = read-out: NAD(P)H dehydrogenase [quinone] 1 (NQO1), NQO1 (gene 1728); assay: LTEA_HepaRG_NQO1: Life Technologies and Expression Analysis (LTEA) Assay for NAD(P)H dehydrogenase [quinone] 1 (NQO1) using HepaRG (AID 2283526)
Procedure, shortened: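 Differentiated HepaRG cells, plated 48 h and then switched to serum-free induction medium, were exposed in duplicate for 48 h to 8-point half-log concentrations up to 100 uM in 0.5% DMSO. mRNA measured by qRT-PCR, normalized to ACTB, GAPDH, POLR2A; bidirectional fit versus DMSO.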

[6] = read-out: Nuclear factor erythroid 2-related factor 2 (Homo sapiens) (UniProt Q16236); assay: LTEA_HepaRG_NFE2L2: Life Technologies and Expression Analysis (LTEA) Assay for Nuclear factor erythroid 2-related factor 2 (NFE2L2) Transcription Factor using HepaRG (AID 2283527);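 also: TaqMan qRT-PCR transcript level normalised to ACTB GAPDH and POLR2A housekeeping genes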
Procedure, shortened: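 Differentiated human HepaRG cells in serum-free induction medium were exposed for 48 h to eight concentrations (top 100 uM, half-log dilutions, 0.5% DMSO), in duplicate. NFE2L2 mRNA was quantified by TaqMan qRT-PCR, normalized to ACTB, GAPDH and POLR2A, with bidirectional fitting versus DMSO.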

[7] = read-out: succinate dehydrogenase complex iron sulfur subunit B (SDHB), SDHB (gene 6390); assay: LTEA_HepaRG_SDHB: Life Technologies and Expression Analysis (LTEA) Assay for succinate dehydrogenase complex iron sulfur subunit B (SDHB) using HepaRG (AID 2283528)
Procedure, shortened: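 Readout is SDHB transcript level by qRT-PCR, normalised to three housekeeping genes and fitted bidirectionally against 0.5% DMSO vehicle. Human HepaRG cells were treated for 48 h at up to 100 uM.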

[8] = read-out: Signal transducer and activator of transcription 3 (Homo sapiens) (UniProt P40763); assay: LTEA_HepaRG_STAT3: Life Technologies and Expression Analysis (LTEA) Assay for Signal transducer and activator of transcription (STAT3) using HepaRG (AID 2283529)
Procedure, shortened: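 Differentiated human HepaRG cells in serum-free induction medium were exposed in duplicate for 48 h to eight half-log concentrations up to 100 uM in 0.5% DMSO. STAT3 mRNA was quantified by TaqMan qRT-PCR, normalized to ACTB, GAPDH and POLR2A, and fitted bidirectionally against DMSO.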

[9] = read-out: solute carrier (SLCO1B1), SLCO1B1 (gene 10599); assay: LTEA_HepaRG_SLCO1B1: Life Technologies and Expression Analysis (LTEA) Assay for solute carrier (SLCO1B1) using HepaRG (AID 2283530)
Procedure, shortened: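 Differentiated human HepaRG cells were exposed for 48 h in serum-free induction medium to eight half-log concentrations, top 100 uM, in 0.5% DMSO. SLCO1B1 mRNA was measured by qRT-PCR, normalized to ACTB, GAPDH and POLR2A, and fitted bidirectionally against DMSO.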

[10] = read-out: sulfotransferase 2A1 (SULT2A1), SULT2A1 (gene 6822); assay: LTEA_HepaRG_SULT2A1: Life Technologies and Expression Analysis (LTEA) Assay for sulfotransferase 2A1 (SULT2A1) using HepaRG (AID 2283531)
Procedure, shortened: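 HepaRG human liver cells, 48 h exposure in serum-free induction medium to 8 half-log concentrations topping at 100 µM (0.5% DMSO), duplicate wells. SULT2A1 mRNA measured by TaqMan qRT-PCR, normalized to ACTB/GAPDH/POLR2A; bidirectional fit against DMSO.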

Measured: outcome

Chain of Signal transducer and activator of transcription 3 (Homo sapiens) (P40763 whole entry, looked up): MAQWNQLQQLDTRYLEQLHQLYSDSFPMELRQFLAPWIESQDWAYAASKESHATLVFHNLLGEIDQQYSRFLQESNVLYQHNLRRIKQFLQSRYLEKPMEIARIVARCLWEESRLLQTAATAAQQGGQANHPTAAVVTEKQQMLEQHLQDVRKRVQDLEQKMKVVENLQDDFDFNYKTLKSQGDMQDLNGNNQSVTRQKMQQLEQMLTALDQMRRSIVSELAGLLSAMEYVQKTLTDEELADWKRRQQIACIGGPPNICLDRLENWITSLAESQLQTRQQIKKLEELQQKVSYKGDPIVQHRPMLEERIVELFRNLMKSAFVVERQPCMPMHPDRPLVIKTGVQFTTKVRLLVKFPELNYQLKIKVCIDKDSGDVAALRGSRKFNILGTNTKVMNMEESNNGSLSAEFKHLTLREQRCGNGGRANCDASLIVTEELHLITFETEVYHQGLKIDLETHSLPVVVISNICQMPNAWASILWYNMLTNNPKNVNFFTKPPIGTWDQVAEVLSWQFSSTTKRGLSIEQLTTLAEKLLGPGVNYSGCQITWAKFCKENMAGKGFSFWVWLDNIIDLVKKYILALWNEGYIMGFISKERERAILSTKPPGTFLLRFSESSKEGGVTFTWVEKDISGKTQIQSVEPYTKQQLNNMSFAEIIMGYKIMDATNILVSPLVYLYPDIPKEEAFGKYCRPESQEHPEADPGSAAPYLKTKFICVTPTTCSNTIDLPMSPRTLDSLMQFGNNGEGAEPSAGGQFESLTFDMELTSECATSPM
Chain of Nuclear factor erythroid 2-related factor 2 (Homo sapiens) (Q16236 whole entry, looked up): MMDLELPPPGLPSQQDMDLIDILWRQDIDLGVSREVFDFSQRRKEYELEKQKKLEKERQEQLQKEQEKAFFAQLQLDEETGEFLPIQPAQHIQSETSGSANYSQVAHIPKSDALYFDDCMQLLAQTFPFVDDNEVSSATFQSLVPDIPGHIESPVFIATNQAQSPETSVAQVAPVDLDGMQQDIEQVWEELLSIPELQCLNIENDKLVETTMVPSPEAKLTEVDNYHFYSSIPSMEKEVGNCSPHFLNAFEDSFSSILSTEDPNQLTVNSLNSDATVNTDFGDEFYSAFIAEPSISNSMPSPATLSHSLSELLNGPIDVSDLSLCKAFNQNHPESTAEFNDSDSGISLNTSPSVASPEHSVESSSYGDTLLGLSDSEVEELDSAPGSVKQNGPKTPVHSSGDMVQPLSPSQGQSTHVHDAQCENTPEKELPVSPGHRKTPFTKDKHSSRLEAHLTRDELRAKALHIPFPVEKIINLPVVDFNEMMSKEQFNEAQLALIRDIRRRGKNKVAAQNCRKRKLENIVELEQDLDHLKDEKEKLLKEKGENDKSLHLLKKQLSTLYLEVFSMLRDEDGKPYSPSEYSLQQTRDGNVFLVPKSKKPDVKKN

CS(=O)(=O)OCCCCOS(C)(=O)=O
inactive: all assays above
